Shown are actives, neighbours in structure and some others; about 1.5% of the full set was active somewhere.
MEX-5 binding – C. elegans MEX-5 TCR-2 RNA binding activity | MEX-5/FITC-TCR2 RNA binding, fluorescence polarization; stronger effect = lower value | activity score (negative = inhibition of binding), % at 10 µM | actives 0.38% (n = 300,000) | AID 1832;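 active means inhibition past about -25% in most replicates, and total fluorescence under double the plate's negative control median, limit read from the data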
IDE cell inh – inhibits human insulin-degrading enzyme in HEK cells; AID 434962; inhibition, % at 5.59 µM; FAbetaB cleavage, fluorescence polarization; P14735; actives 0.41% (n = 320,000);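 active means percent inhibition above the average of all tested compounds plus 3 SD, set per screening campaign, cut at about 16% in these data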;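 further: IDE supplied by intact live HEK cells; FP after avidin binding of uncleaved biotin substrate so inhibition keeps polarization high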
MCL1 BIM primary – disrupts human MCL1 binding to BIM-BH3 peptide; Q07820; GST-MCL1 / FITC-Bim-BH3 fluorescence polarization; inhibition, % at 10.9 µM; actives 0.68% (n = 320,000);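 active means inhibition above the mean inhibition of all tested compounds plus 3 SD, set per campaign, cut at about 40% in these data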;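 further: higher means more loss of mP so more displacement of Bim peptide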
Bcl-xL primary – Bcl-xL (human) inhibition | inhibition, % at 10.9 µM | actives 0.7% (n = 320,000) | Q07817 | GST-Bcl-xL / FITC-Bim BH3 peptide fluorescence polarization;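 active means inhibition above the mean of all tested compounds plus 3 SD, cutoff set per campaign, cut at about 30% in these data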;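 further: inhibitors lower millipolarization by displacing the labeled peptide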
IDE cell activ – IDE (human) activation, cell-based | actives 0.073% (n = 340,000) | activation, % at 5.96 µM | AID 493087 | HEK cells, FAbeta-B cleavage, fluorescence polarization; 0% vehicle, 100% cell-free pure enzyme wells;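 active means activation above the mean of all tested compounds plus 3 SD, set per screening campaign, cut at about 17% in these data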
GLD-1 RNA inh – GLD-1-TGE RNA interaction inhibition (C. elegans) | actives 0.44% (n = 320,000) | purified GLD-1 + fluorescein TGE RNA, fluorescence polarization | inhibition, % at 5.96 µM;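 active means percent inhibition above a per-plate cutoff, the plate mean of test compounds plus 3 SD, cut at about 30% in these data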
A number is an active result; – = inactive; ? = inconclusive; · = no result given.

SMILES	MEX-5 binding	IDE cell inh	MCL1 BIM primary	Bcl-xL primary	IDE cell activ	GLD-1 RNA inh
O=C1c2ccccc2-c2c1cccc2C(=O)N1CCN(C(=O)c2ccco2)CC1	–	–	–	–	–	–
COc1cc2[nH]c(=O)n(C3CCCCC3)c(=O)c2cc1OC	–	–	–	–	–	–
CCOC(=O)Cc1cc(=O)n2[nH]c(C(C)(C)C)cc2n1	–	–	–	–	–	–
c1ccc2c(c1)nc(N1CCOCC1)c1nnnn12	–	–	–	43	–	–
Cc1ncc(/C=C2\C(=O)Nc3ccccc32)[nH]1	-40	–	–	–	·	–
CC(=O)c1cccc(S(=O)(=O)N2CCn3cccc3C2C)c1 (stereo not given)	·	–	40	33	–	–
O=C(Nc1ccc(F)cc1)C1CCN(S(=O)(=O)c2ccc3[nH]c(=O)oc3c2)CC1	–	–	–	–	–	–
CCn1c(=O)c(=O)[nH]c2cc(C(=O)N(C)Cc3ccc(OC)c(F)c3)ccc21	–	–	–	–	–	–
COc1ccc(Nc2nc3ccccc3nc2NS(=O)(=O)c2cccs2)c(OC)c1	-40.0	–	–	–	–	–
Cc1ccccc1Cn1c(NC2CCCC2)nc2c1c(=O)[nH]c(=O)n2C	–	–	–	–	–	–
CCC(C)(C)n1nnnc1C(c1ccc2ncccc2c1)N1CCN(c2ccc(O)cc2)CC1 (stereo not given)	–	–	–	–	–	–
C=CCNc1ncnc2c1[nH]c1ccccc12	–	–	–	–	–	–
O=C1N=C(N2CCCCC2)S/C1=C/C1=Cc2ccccc2OC1	-43.1	–	–	–	–	–
CCOc1cc(/C=C2\N=C(SC(C)C(N)=O)N(c3ccc(OC(F)F)cc3)C2=O)ccc1O (stereo not given)	–	108	–	–	–	–
C/C(=N\Nc1ccc(Cl)c(C(=O)O)c1)c1ccc[nH]1	-38	–	–	–	–	–
Cc1ccc(S(=O)(=O)CCSc2nc(C)cc(C(F)(F)F)c2C#N)cc1	-54	–	–	–	–	–
COc1ccc(NC(=O)N2CCN(C(=O)c3ccco3)CC2)c(OC)c1	–	–	–	–	–	–
CCCCNC(=O)C1c2ccccc2Oc2ccccc21	–	–	–	–	–	–
Cc1oc2cc(OCC(=O)O)ccc2c(=O)c1Oc1ccccc1	–	–	–	–	–	–
Cc1ccc(/C=C2/C(=O)c3ccc(C(=O)O)cc3C2=O)o1	-26.0	·	·	·	–	·
CCc1ccc(-c2nc(CS(=O)CC(=O)O)c(C)o2)cc1 (stereo not given)	–	–	–	–	17.9	–
CCCN(C(=O)c1cc(S(=O)(=O)N(C)c2ccccc2OC)ccc1C)C1CCS(=O)(=O)C1 (stereo not given)	·	·	·	·	–	·
Cc1cc(Oc2ccc([N+](=O)[O-])cc2)nc(N2CCOCC2)n1	–	–	–	–	–	–
COc1ccc(C=NCCC2(O)CC(C)N(C)CC2C)cc1 (stereo not given)	–	–	41.1	31.2	–	–
CC(Sc1nnc(-c2ccc(Cl)cc2)n1N)C(=O)NCC1CCCO1 (stereo not given)	–	–	–	–	–	–
SMILES	MEX-5 binding	IDE cell inh	MCL1 BIM primary	Bcl-xL primary	IDE cell activ	GLD-1 RNA inh
COc1cc(C(F)(F)F)nc2ccc(C#CCOC(=O)Nc3ccccc3)cc12	–	–	–	35.5	–	–
Cc1ccc(S(=O)(=O)c2ccccc2)cc1S	–	26	–	–	·	–
CCOC(=O)c1c(C)n(C)c2ccc(OCC(O)CNC(CC)CO)cc12 (stereo not given)	–	–	–	–	–	–
CSc1ccc(/C=N/n2c(COc3ccccc3)n[nH]c2=S)cc1	–	–	–	–	–	–
COc1cccc(C(=O)NNC2=CC(=O)CC(C)(C)C2)c1	–	–	–	–	–	–
O=C(CCN1C(=O)/C(=C\C=C\c2ccccc2)SC1=S)Nc1ccc(C(=O)O)cc1	?	–	–	–	–	–
O=[N+]([O-])c1ccc(N2N=C(c3ccco3)CC2c2ccccc2)cc1 (stereo not given)	–	21.6	–	–	–	–
Cc1sc2c3ccsc3ccc2[n+]1C	–	–	–	–	–	–

Source: PubChem (several laboratories)
